# PubChem BioAssay (NCI)
# The panel holds about 79,000 compounds, 15% with a hit somewhere; the sample as a whole holds those more often. A number with no mark means an inactive call. Calls of active or inactive are those of the source. Rule as the data show it: active = growth inhibition above about 70%; inactive = the rest.
# Key:
# [1] = NCI Yeast Anticancer Drug Screen. Data for the rad50 strain (AID 155);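 also: 0% = growth of vehicle-only cultures of the same strain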; settings: S. cerevisiae rad50 strain growth inhibition; at 50.0 µM; stronger effect = higher value
# In short: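 Yeast carrying a defined DNA repair defect were exposed to test compounds, and growth was compared with vehicle-treated controls to give percent inhibition.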
# [2] = NCI Yeast Anticancer Drug Screen. Data for the mec2-1 strain (AID 157); settings: S. cerevisiae mec2-1 strain, at 50.0 µM, stronger effect = higher value
# In short: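 Using mec2-1 yeast: add compound, measure growth, express inhibition versus vehicle-treated cultures.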
# [3] = NCI Yeast Anticancer Drug Screen. Data for the sgs1 mgt1 strain (AID 161);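 also: 0% = growth of cultures given vehicle only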; settings: S. cerevisiae sgs1 mgt1 strain, at 50.0 µM, stronger effect = higher value
# In short: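 Growth of a repair-deficient yeast mutant was monitored after compound treatment and expressed as inhibition relative to vehicle-treated cultures.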
# [4] = NCI Yeast Anticancer Drug Screen. Data for the cln2 rad14 strain (AID 165);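 also: 0% = growth equal to vehicle treated cultures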; settings: S. cerevisiae cln2 rad14 strain, at 50.0 µM, stronger effect = higher value
# In short: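 Yeast strain cln2 rad14, bearing defects in cell cycle control and DNA repair, serves as the test system; values reflect growth inhibition compared with vehicle.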
# [5] = NCI Yeast Anticancer Drug Screen. Data for the bub3 strain (AID 167); settings: S. cerevisiae bub3 mutant strain, at 50.0 µM, stronger effect = higher value
# In short: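 Compounds were applied to a genetically altered yeast strain carrying a cell-cycle control defect. Growth inhibition was scored against vehicle-treated controls.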
# [6] = NCI Yeast Anticancer Drug Screen. Data for the mlh1 rad18 strain (AID 175); settings: S. cerevisiae mlh1 rad18 strain growth inhibition; at 50.0 µM; stronger effect = higher value
# In short: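 Steps: expose repair-defective yeast to compound; measure growth; express inhibition against vehicle-treated controls.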
Structure (SMILES),growth inhibition [1],growth inhibition [2],growth inhibition [3],growth inhibition [4],growth inhibition [5],growth inhibition [6]
Cn1c(=O)c(Cl)c(N=[N+]=[N-])c2ccccc21,45.1%,37.4%,44%,51%,22%,30.2%
COc1cc2oc3c(C)c(=O)cc4oc(-c5ccccc5)cc(c2c2c1CCC(c1ccccc1)O2)c43 (stereo not given),-23.6%,-5.9%,-20.1%,4.35%,-20.2%,-0.7%
C[n+]1c(/C=C\c2ccc(O)cc2)cc(C(N)=O)c2ccccc21,19.2%,11.8%,17.1%,2.6%,3.65%,7.7%
COc1c(OCC(O)CN2CCCCC2)c2c(C)coc2c2ccoc12 (stereo not given),34.5%,18.6%,16.1%,9.25%,4.15%,23.1%
CN1C(=O)C(=O)n2c(cc3ccccc32)C1=O,1.15%,6.15%,7.25%,6.2%,-0.25%,-13.1%
S=C(S)NC1CCN(Cc2ccccc2)CC1,56.4%,30.6%,49%,48%,61.5%,26.1%
c1ccc(-c2nc3ccccc3nc2-c2ccc(-c3nc4ccccc4nc3-c3ccccc3)cc2)cc1,8.2%,-0.6%,-9%,4.6%,1.85%,-18.8%
CC(=O)Nc1cccc(Cc2ccccc2)c1,14.3%,-14.4%,1.05%,-67.2%,-6.3%,-4.6%
Cc1ccc(S(=O)(=O)c2ccc(O)c(C)c2)c(O)c1 (tested in a mixture with another compound),36.6%,22.9%,35.3%,45.6%,33.4%,50.2%
Nn1c(-c2ccccc2)n[nH]c1=O,18.7%,-15.7%,16.5%,25.9%,3.25%,9.45%
NC(=O)OCC1CCCCC1OC(N)=O (stereo not given),26.1%,-17.4%,-14.4%,-92.7%,-2.6%,-10.4%
CC(C)(C)NC(=O)CCC(=O)O,-8.65%,-19.4%,-16%,-18.2%,-2.3%,-7.3%
O=C(NCCCl)NCc1cccc2c1CCCC2,-12.5%,9.75%,-3.85%,-26.4%,-3.1%,-24.2%
O=S(=O)(c1ccc(Br)cc1)C(F)(F)F,11.1%,10%,0.1%,2.6%,12.7%,5.15%
CC1CC(C)NC(=O)N1 (stereo not given),-13%,13.5%,-13.9%,16.1%,15.8%,0.4%
COn1c2ccccc2c2c1cc1ccccc1[n+]2[O-],-7.15%,-5.95%,-8.9%,-52.5%,-9.65%,-13.4%
COC(=O)c1cc([N+](=O)[O-])c(Br)s1,99.3% (active),99.6% (active),99.6% (active),99.5% (active),99.3% (active),99.3% (active)
COC(=O)CCCCCN1C(=O)c2cccc([N+](=O)[O-])c2C1=O,20.6%,7.2%,15.6%,20.9%,15.2%,20.6%
C/C=C1/CC(C)C(C)(O)C(=O)OCC2C(O)CN3CCC(OC1=O)C23 (stereo not given),12.4%,-2.3%,-15.5%,-10.3%,-3.85%,-43.6%
CN(C)Cc1cc(N=Nc2ccc(Cl)cc2)ccc1O,26.9%,7.3%,19.4%,14.8%,36.5%,46.3%
